Experimental data as given in the supplement of paper PMC9262897, “Low-cost anti-mycobacterial drug discovery using engineered E. coli” (Nature Communications, 2022).
Structures can show the parent of a compound that is named as a salt. ± gives the standard deviation of the averaged measurements.

Key:
Experiment in all cases: growth (OD600 after 10 h); higher = more growth (less inhibition)
[1] = tested on: E. coli TESEC Alr+ wild-type control; settings: compound 0.1 mM; raw OD600 reference: median of DMSO wells 0.241, cell-free background 0.041
Description: (§1)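 TESEC Mtb Alr E. coli, or the Alr+ wild-type control, in 384-well plates with Prestwick library compounds at 0.1 mM and 1% DMSO, across arabinose induction levels of 1E3 to 1E7 nM. Growth is read as OD600 after 10 h at 37 °C in triplicate biological replicates.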

E. coli TESEC Mtb Alr [2] = settings: compound 0.1 mM
Description: as §1

E. coli TESEC Mtb Asd = settings: compound 0.1 mM
Description: (§2)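 TESEC E. coli strains in which the native enzyme is deleted and replaced by arabinose-inducible Mtb Asd, DapB, CysH or TrpD, each grown in its selective medium. Strains were screened against the Prestwick library at 0.1 mM and 1% DMSO in 384-well format at low and high arabinose induction. Growth is read as OD600 after 10 h in triplicate.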

E. coli TESEC Mtb DapB = settings: compound 0.1 mM
Description: as §2

E. coli TESEC Mtb Alr [3] = settings: compound 0.1 mM; remark: listed apart in the source
Description: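 TESEC Mtb Alr E. coli (ΔaraC ΔtolC ΔentC Δalr ΔdadX, arabinose-inducible Mtb Alr) or the Alr+ wild-type control strain, grown in defined M9-fructose medium without D-alanine in 96-well plates with Prestwick library compounds at 0.1 mM and 1% DMSO. Low Alr induction is 0.1 µM arabinose and high induction is 10 mM arabinose.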

[4] = arabinose 1000 nM, raw OD600 reference: median of DMSO wells 0.294, cell-free background 0.041
[5] = arabinose 10000 nM, raw OD600 reference: median of DMSO wells 0.264, cell-free background 0.041
[6] = arabinose 100000 nM, raw OD600 reference: median of DMSO wells 0.201, cell-free background 0.041
[7] = arabinose 1000000 nM, raw OD600 reference: median of DMSO wells 0.193, cell-free background 0.041
[8] = arabinose 10000000 nM, raw OD600 reference: median of DMSO wells 0.146, cell-free background 0.041
[9] = arabinose induction (level): High, raw OD600 reference: median of DMSO wells 0.331, cell-free background 0.041
[10] = arabinose induction (level): Low, raw OD600 reference: median of DMSO wells 0.417, cell-free background 0.041
[11] = arabinose induction (level): High, raw OD600 reference: median of DMSO wells […], cell-free background 0.041
[12] = arabinose induction (level): Low, raw OD600 reference: median of DMSO wells 0.227, cell-free background 0.041
[13] = arabinose 100 nM, raw OD600 reference: median of DMSO wells 0.413, cell-free background 0.052
[14] = arabinose 10000000 nM, raw OD600 reference: median of DMSO wells […], cell-free background 0.052

Row | Compound | growth [1] | growth (E. coli TESEC Mtb Alr [2]; [4]) | growth (E. coli TESEC Mtb Alr [2]; [5]) | growth (E. coli TESEC Mtb Alr [2]; [6]) | growth (E. coli TESEC Mtb Alr [2]; [7]) | growth (E. coli TESEC Mtb Alr [2]; [8]) | growth (E. coli TESEC Mtb Asd; [9]) | growth (E. coli TESEC Mtb Asd; [10]) | growth (E. coli TESEC Mtb DapB; [11]) | growth (E. coli TESEC Mtb DapB; [12]) | growth (E. coli TESEC Mtb Alr [3]; [13]) | growth (E. coli TESEC Mtb Alr [3]; [14])
1 | NC(=O)C[S+]([O-])C(c1ccccc1)c1ccccc1 (centres undefined) [Modafinil] | 0.246 ± 0.0057 | 0.295 ± 0.0039 | 0.255 ± 0.015 | 0.246 ± 0.021 | 0.192 ± 0.0097 | 0.148 ± 0.0039 | 0.348 ± 0.097 | 0.434 ± 0.039 | 0.191 ± 0.013 | 0.199 ± 0.017 | 0.406 ± 0.0054 | 0.346 ± 0.021
2 | O=c1[nH]oc2c1CCNC2 [THIP Hydrochloride] | 0.26 ± 0.0053 | 0.316 ± 0.0096 | 0.266 ± 0.0055 | 0.2 ± 0.019 | 0.194 ± 0.014 | 0.136 ± 0.0034 | 0.262 ± 0.035 | 0.433 ± 0.04 | 0.2018 ± 0.0015 | 0.238 ± 0.014 | 0.41 ± 0.013 | 0.349 ± 0.018
3 | C[C@]12C/C(=C/O)C(=O)C[C@@H]1CC[C@@H]1[C@@H]2CC[C@@]2(C)[C@H]1CC[C@]2(C)O [Oxymetholone] | 0.162 ± 0.002 | 0.293 ± 0.0078 | 0.241 ± 0.025 | 0.244 ± 0.014 | 0.101 ± 0.0039 | 0.177 ± 0.0058 | 0.124 ± 0.0085 | 0.226 ± 0.043 | 0.158 ± 0.013 | 0.194 ± 0.019 | 0.379 ± 0.019 | 0.252 ± 0.004
4 | O=C(NCNC(=O)NC1C(=O)NC(=O)N1CO)NC1C(=O)NC(=O)N1CO (centres undefined) [Imidurea] | 0.231 ± 0.0035 | 0.2874 ± 0.0013 | 0.289 ± 0.0059 | 0.193 ± 0.036 | 0.231 ± 0.022 | 0.135 ± 0.0032 | 0.336 ± 0.057 | 0.358 ± 0.074 | 0.207 ± 0.024 | 0.215 ± 0.032 | 0.44 ± 0.021 | 0.345 ± 0.012
5 | C[N+]1(C)[C@@H]2CC[C@H]1C[C@@H](OC(=O)C(CO)c1ccccc1)C2 (some centres undefined) [Methylatropine nitrate] | 0.232 ± 0.013 | 0.283 ± 0.017 | 0.247 ± 0.0037 | 0.206 ± 0.0059 | 0.2 ± 0.007 | 0.14 ± 0.0059 | 0.286 ± 0.02 | 0.438 ± 0.022 | 0.199 ± 0.028 | 0.229 ± 0.0072 | 0.391 ± 0.011 | 0.355 ± 0.012
6 | COc1ccc2c(c1)[C@]13CCCC[C@@H]1[C@H](C2)N(C)CC3 [Dextromethorphan hydrobromide monohydrate] | 0.1976 ± 0.0013 | 0.25 ± 0.005 | 0.255 ± 0.0068 | 0.2 ± 0.027 | 0.154 ± 0.0044 | 0.142 ± 0.002 | 0.168 ± 0.015 | 0.29 ± 0.045 | 0.17 ± 0.015 | 0.232 ± 0.031 | 0.42 ± 0.006 | 0.355 ± 0.015
7 | O=P1(NCCCl)OCCCN1CCCl (centres undefined) [Ifosfamide] | 0.233 ± 0.012 | 0.301 ± 0.027 | 0.2741 ± 0.0022 | 0.175 ± 0.022 | 0.192 ± 0.0026 | 0.137 ± 0.0089 | 0.374 ± 0.074 | 0.48 ± 0.032 | 0.204 ± 0.0083 | 0.222 ± 0.026 | 0.417 ± 0.011 | 0.359 ± 0.01
8 | COc1cc2c(cc1OC)C(C)NCC2 (centres undefined) | 0.236 ± 0.0037 | 0.2925 ± 0.0014 | 0.275 ± 0.0075 | 0.225 ± 0.035 | 0.188 ± 0.0027 | 0.15 ± 0.0045 | 0.337 ± 0.049 | 0.349 ± 0.082 | 0.212 ± 0.013 | 0.232 ± 0.0067 | 0.408 ± 0.011 | 0.323 ± 0.025
9 | NCC1(CC(=O)O)CCCCC1 [Gabapentin] | 0.255 ± 0.0094 | 0.324 ± 0.013 | 0.281 ± 0.011 | 0.215 ± 0.021 | 0.184 ± 0.003 | 0.156 ± 0.0041 | 0.478 ± 0.023 | 0.399 ± 0.044 | 0.215 ± 0.016 | 0.278 ± 0.045 | 0.401 ± 0.02 | 0.325 ± 0.022
10 | CN1CCN(C(=O)OC2c3nccnc3C(=O)N2c2ccc(Cl)cn2)CC1 (centres undefined) [Zopiclone] | 0.222 ± 0.0047 | 0.284 ± 0.0071 | 0.246 ± 0.0053 | 0.183 ± 0.011 | 0.18 ± 0.0087 | 0.138 ± 0.0054 | 0.291 ± 0.062 | 0.358 ± 0.056 | 0.194 ± 0.0097 | 0.224 ± 0.04 | 0.417 ± 0.009 | 0.357 ± 0.01
11 | COc1cc([C@@H]2c3cc4c(cc3[C@H](O)[C@H]3COC(=O)[C@H]23)OCO4)cc(OC)c1OC [Podophyllotoxin] | 0.222 ± 0.0075 | 0.298 ± 0.016 | 0.271 ± 0.0092 | 0.168 ± 0.012 | 0.163 ± 0.0082 | 0.1495 ± 0.0008 | 0.443 ± 0.027 | 0.46 ± 0.053 | 0.212 ± 0.012 | 0.261 ± 0.027 | 0.403 ± 0.015 | 0.298 ± 0.0059
12 | CCCC[N+]1(C)[C@@H]2CC(OC(=O)[C@H](CO)c3ccccc3)C[C@H]1[C@@H]1O[C@@H]12 (some centres undefined) [Butylscopolammonium (n-) bromide] | 0.225 ± 0.0045 | 0.296 ± 0.012 | 0.2707 ± 0.0023 | 0.189 ± 0.01 | 0.185 ± 0.0011 | 0.132 ± 0.0029 | 0.372 ± 0.073 | 0.412 ± 0.034 | 0.216 ± 0.011 | 0.232 ± 0.015 | 0.405 ± 0.0075 | 0.338 ± 0.021
13 | CN1C[C@H](CNC(=O)OCc2ccccc2)C[C@@H]2c3cccc4c3c(cn4C)C[C@H]21 [Metergoline] | 0.0409 ± 0.00056 | 0.0429 ± 0.0039 | 0.04017 ± 0.00032 | 0.0428 ± 0.00093 | 0.0401 ± 0.00017 | 0.0432 ± 0.0024 | 0.0522 ± 0.002 | 0.0487 ± 0.0029 | 0.048 ± 0.0011 | 0.0468 ± 0.00083 | 0.278 ± 0.2 | 0.05077 ± 0.00012
14 | C[C@@H]1C[C@@H]([C@H](O)CC2CC(=O)NC(=O)C2)C(=O)[C@@H](C)C1 [Cycloheximide] | 0.25 ± 0.014 | 0.314 ± 0.018 | 0.268 ± 0.006 | 0.195 ± 0.009 | 0.186 ± 0.011 | 0.157 ± 0.0081 | 0.469 ± 0.0092 | 0.443 ± 0.042 | 0.231 ± 0.031 | 0.258 ± 0.027 | 0.394 ± 0.033 | 0.33 ± 0.013
15 | C1CCc2nnnn2CC1 [Pentylenetetrazole] | 0.255 ± 0.011 | 0.282 ± 0.018 | 0.275 ± 0.0089 | 0.233 ± 0.021 | 0.187 ± 0.0053 | 0.141 ± 0.007 | 0.402 ± 0.0048 | 0.431 ± 0.017 | 0.227 ± 0.037 | 0.274 ± 0.11 | 0.408 ± 0.011 | 0.367 ± 0.022
16 | Clc1ccc(C(OCCN2CCCCC2)c2ccccc2)cc1 (centres undefined) [Cloperastine hydrochloride] | 0.186 ± 0.0072 | 0.232 ± 0.0029 | 0.2462 ± 0.0014 | 0.174 ± 0.0052 | 0.0487 ± 0.0015 | 0.0546 ± 0.00059 | 0.113 ± 0.002 | 0.154 ± 0.0084 | 0.146 ± 0.012 | 0.163 ± 0.0059 | 0.4058 ± 0.0039 | 0.147 ± 0.085
17 | C[C@]12C[C@H]3S[C@H]3C[C@@H]1CC[C@@H]1[C@@H]2CC[C@]2(C)[C@@H](O)CC[C@@H]12 [Epitiostanol] | 0.248 ± 0.0036 | 0.291 ± 0.012 | 0.281 ± 0.0097 | 0.144 ± 0.011 | 0.15 ± 0.013 | 0.136 ± 0.0072 | 0.162 ± 0.018 | 0.337 ± 0.098 | 0.203 ± 0.01 | 0.21 ± 0.029 | 0.413 ± 0.014 | 0.265 ± 0.015
